# Activity calls are given as the source filed them.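 Rule for the calls: active = calcium response above 60% of the acetylcholine maximum at human M5, as a positive modulator; inactive = the rest.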
# Target: Muscarinic acetylcholine receptor M5 (Homo sapiens) (UniProt P08912)
# Assay: M5 muscarinic receptor positive allosteric modulators, cell-based, single concentration, CHO-K1 hM5, calcium flux (AID 743100)
# Conditions: CHO-K1 hM5, Fluo-4 calcium flux, ACh EC20, active compounds read high; at 10 µM unless noted
# Muscarinic acetylcholine receptor M5 (Homo sapiens), sequence (P08912 whole entry, looked up): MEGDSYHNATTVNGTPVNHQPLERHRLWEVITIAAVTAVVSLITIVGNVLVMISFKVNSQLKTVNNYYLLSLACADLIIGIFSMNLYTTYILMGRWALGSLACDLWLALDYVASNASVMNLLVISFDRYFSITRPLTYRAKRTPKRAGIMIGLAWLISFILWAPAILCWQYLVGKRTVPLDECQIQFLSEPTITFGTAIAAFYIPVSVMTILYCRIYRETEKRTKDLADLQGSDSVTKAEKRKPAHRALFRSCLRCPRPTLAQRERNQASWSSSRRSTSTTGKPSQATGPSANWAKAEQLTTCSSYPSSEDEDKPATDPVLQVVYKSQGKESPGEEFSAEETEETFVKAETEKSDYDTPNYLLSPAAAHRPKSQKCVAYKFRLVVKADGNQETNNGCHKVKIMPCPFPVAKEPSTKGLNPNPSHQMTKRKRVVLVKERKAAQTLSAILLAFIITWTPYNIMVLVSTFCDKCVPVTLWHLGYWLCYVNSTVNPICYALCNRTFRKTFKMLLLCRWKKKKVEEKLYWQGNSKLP
row,SMILES,% ACh max response
1,CCN(Cc1ccccc1)C(=O)C1CCN(S(=O)(=O)c2ccc(C(C)=O)cc2)CC1,58.4% [at 30 µM] (inactive)
2,CCN(C(=O)C1CCN(S(=O)(=O)c2cc(F)c(F)c(F)c2)CC1)[C@H](C)c1ccccc1,71.9% (active)
3,O=C(NCc1ccccc1)C1(Cc2ccccc2)CCN(S(=O)(=O)c2ccc3occc3c2)CC1,20.1% (inactive)
4,CCN(Cc1ccccc1)C(=O)C1CCN(S(=O)(=O)c2cccc(C)c2)CC1,63.8% [at 30 µM] (active)
5,CCN(Cc1ccccc1)C(=O)C1CCN(S(=O)(=O)c2cccc3nsnc23)CC1,40.8% [at 30 µM] (inactive)
6,CCN(C(=O)C1CCN(S(=O)(=O)c2ccc(-n3cccn3)cc2)CC1)[C@H](C)c1ccccc1,97.5% (active)
7,CCN([C@H](C)c1ccccc1)S(=O)(=O)C1CCN(S(=O)(=O)c2ccc3cn[nH]c3c2)CC1,19.4% (inactive)
8,CCN(Cc1ccccc1)C(=O)C1CCN(S(=O)(=O)c2ccc3cn(C)nc3c2)CC1,64.9% (active)
9,CCN(Cc1ccccc1C(F)(F)F)C(=O)C1CCN(S(=O)(=O)c2ccc(-n3cccn3)cc2)CC1,81.9% (active)
10,CCN(Cc1ccccc1C(F)(F)F)C(=O)C1(F)CCN(S(=O)(=O)c2ccc3occc3c2)CC1,54% (inactive)
11,CCN(Cc1cc(F)ccc1F)C(=O)C1CCN(S(=O)(=O)c2ccc3cn[nH]c3c2)CC1,57.2% (inactive)
12,CCN(Cc1ccccc1OC(F)(F)F)C(=O)C1CCN(S(=O)(=O)c2ccc3cn[nH]c3c2)CC1,73.2% (active)
13,CCN(Cc1ccccc1C#N)C(=O)C1CCN(S(=O)(=O)c2ccc3cn[nH]c3c2)CC1,36.8% (inactive)
14,CCN(Cc1ccccc1)C(=O)C1CCN(S(=O)(=O)Cc2cccc(C(F)(F)F)c2)CC1,25.5% [at 30 µM] (inactive)
15,COc1cccc(S(=O)(=O)N2CCC(CN(Cc3ccccc3)C(C)=O)CC2)c1,12.7% (inactive)
16,CCN(Cc1ccccc1)C(=O)C1CCN(S(=O)(=O)c2ccccc2OC(F)(F)F)CC1,17.5% [at 30 µM] (inactive)
17,CCN(Cc1ccccc1)C(=O)C1CCN(S(=O)(=O)c2ccc(C(F)(F)F)cc2)CC1,62.6% [at 30 µM] (active)

row,SMILES,% ACh max response
1,CC(=O)N(Cc1ccccc1)CC1CCN(S(=O)(=O)c2ccc3c(c2)OCCO3)CC1,7.56% (inactive)
2,CCN(C(=O)C1CCN(S(=O)(=O)c2ccc3occc3c2)CC1)[C@H](C)c1ccccc1C(F)(F)F,34.4% (inactive)
3,CCN(Cc1ccccc1)C(=O)C1CCN(S(=O)(=O)Cc2ccc(Cl)cc2)CC1,16% [at 30 µM] (inactive)
4,CC(=O)N(Cc1ccccc1)CC1CCN(S(=O)(=O)c2ccc3cn[nH]c3c2)CC1,11.4% (inactive)
5,CCN(CC1CCN(S(=O)(=O)c2ccc(OC(F)(F)F)cc2)CC1)C(=O)c1ccccc1,10.5% (inactive)
6,CCN(Cc1ccccc1)C(=O)C1CCN(S(=O)(=O)c2ccc(OC)cc2)CC1,78.4% [at 30 µM] (active)
7,CCN(Cc1ccccc1)C(=O)C1CCN(S(=O)(=O)c2ccc(C(C)C)cc2)CC1,66.7% [at 30 µM] (active)
8,CCN(Cc1ccccc1)C(=O)C1CCN(S(=O)(=O)c2cccc(OC(F)F)c2)CC1,70.2% [at 30 µM] (active)
9,COc1ccc(S(=O)(=O)N2CCC(CN(Cc3ccccc3)C(C)=O)CC2)cc1,11.8% (inactive)
10,CCN(CC1CCN(S(=O)(=O)c2ccc(OC)cc2)CC1)C(=O)c1ccccc1,15.2% (inactive)
11,CCOC(=O)C1(Cc2ccccc2)CCN(S(=O)(=O)c2ccc3occc3c2)CC1,18.7% (inactive)
12,[2H]C([2H])(C)N(C(=O)C1CCN(S(=O)(=O)c2ccc3cn[nH]c3c2)CC1)[C@H](C)c1ccccc1,94.6% (active)
13,CCN(Cc1ccccc1)C(=O)C1CCN(S(=O)(=O)c2ccncc2)CC1,24.6% (active)
14,CC(=O)N(Cc1ccccc1)CC1CCN(S(=O)(=O)c2ccc(OC(F)(F)F)cc2)CC1,6.72% (inactive)
15,CCN(Cc1ccncc1)C(=O)C1CCN(S(=O)(=O)c2ccc3cn[nH]c3c2)CC1,22.4% (inactive)
16,CCN(Cc1cccc(C(F)(F)F)c1)C(=O)C1CCN(S(=O)(=O)c2ccc3cn[nH]c3c2)CC1,35.4% (inactive)

# Source: PubChem BioAssay AID743100 (Vanderbilt Specialized Chemistry Center, 2013)
